# In ChEMBL document CHEMBL1961873, “Compounds: GSK PKIS; Assays: Nanosyn kinase panel” (2012):
# Legend:
# [1] = target: Tyrosine-protein kinase CSK (Homo sapiens) (UniProt P41240); conditions: at 1 µM;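 note: each value is an averaged inhibition reading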
# [2] = target: T1, Discoidin domain-containing receptor 2 (Homo sapiens) (UniProt Q16832); conditions: at 0.1 µM
# T1 sequence (whole entry): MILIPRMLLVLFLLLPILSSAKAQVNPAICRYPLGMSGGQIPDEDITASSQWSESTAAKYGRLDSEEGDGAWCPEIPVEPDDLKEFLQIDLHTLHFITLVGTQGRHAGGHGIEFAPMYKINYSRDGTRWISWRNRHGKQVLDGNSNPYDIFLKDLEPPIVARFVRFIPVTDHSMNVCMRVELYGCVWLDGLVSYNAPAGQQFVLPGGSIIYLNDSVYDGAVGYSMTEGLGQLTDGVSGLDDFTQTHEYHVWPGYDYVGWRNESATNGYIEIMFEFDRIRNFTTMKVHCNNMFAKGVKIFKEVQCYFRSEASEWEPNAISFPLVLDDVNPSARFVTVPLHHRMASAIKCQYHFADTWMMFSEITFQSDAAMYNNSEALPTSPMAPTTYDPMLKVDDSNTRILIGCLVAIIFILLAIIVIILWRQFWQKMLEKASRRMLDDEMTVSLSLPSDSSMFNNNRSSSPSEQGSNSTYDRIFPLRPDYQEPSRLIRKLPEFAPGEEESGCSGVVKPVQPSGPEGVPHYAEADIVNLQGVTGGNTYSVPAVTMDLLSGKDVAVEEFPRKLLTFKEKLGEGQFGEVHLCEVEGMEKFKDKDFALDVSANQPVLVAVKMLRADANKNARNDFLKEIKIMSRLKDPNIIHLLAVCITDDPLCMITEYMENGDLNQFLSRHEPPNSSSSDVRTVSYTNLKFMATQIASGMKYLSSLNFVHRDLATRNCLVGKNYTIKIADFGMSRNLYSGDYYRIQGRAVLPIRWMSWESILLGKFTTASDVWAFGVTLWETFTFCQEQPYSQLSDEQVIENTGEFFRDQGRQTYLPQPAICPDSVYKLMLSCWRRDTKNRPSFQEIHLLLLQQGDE
# [3] = target: T1, Discoidin domain-containing receptor 2 (Homo sapiens); conditions: at 1 µM
# [4] = target: Epidermal growth factor receptor (Homo sapiens) (UniProt P00533); conditions: at 0.1 µM
# [5] = target: Epidermal growth factor receptor (Homo sapiens) (UniProt P00533); conditions: at 1 µM
# [6] = tested on: Epidermal growth factor receptor (Homo sapiens), P00533 [L858R]; conditions: at 0.1 µM
# [7] = tested on: Epidermal growth factor receptor (Homo sapiens), P00533 [L858R]; conditions: at 1 µM
# [8] = tested on: Epidermal growth factor receptor (Homo sapiens), P00533 [L861Q]; conditions: at 0.1 µM
# [9] = tested on: Epidermal growth factor receptor (Homo sapiens), P00533 [L861Q]; conditions: at 1 µM
# [10] = tested on: Epidermal growth factor receptor (Homo sapiens), P00533 [T790M]; conditions: at 0.1 µM
# [11] = tested on: Epidermal growth factor receptor (Homo sapiens), P00533 [T790M]; conditions: at 1 µM
# [12] = tested on: Epidermal growth factor receptor (Homo sapiens), P00533 [L858R,T790M]; conditions: at 0.1 µM
# [13] = tested on: Epidermal growth factor receptor (Homo sapiens), P00533 [L858R,T790M]; conditions: at 1 µM
# [14] = target: Ephrin type-A receptor 2 (Homo sapiens) (UniProt P29317); conditions: at 0.1 µM
# [15] = target: Ephrin type-A receptor 2 (Homo sapiens) (UniProt P29317); conditions: at 1 µM
# [16] = target: T2, Ephrin type-A receptor 3 (Homo sapiens) (UniProt P29320); conditions: at 0.1 µM
# T2 sequence (whole entry): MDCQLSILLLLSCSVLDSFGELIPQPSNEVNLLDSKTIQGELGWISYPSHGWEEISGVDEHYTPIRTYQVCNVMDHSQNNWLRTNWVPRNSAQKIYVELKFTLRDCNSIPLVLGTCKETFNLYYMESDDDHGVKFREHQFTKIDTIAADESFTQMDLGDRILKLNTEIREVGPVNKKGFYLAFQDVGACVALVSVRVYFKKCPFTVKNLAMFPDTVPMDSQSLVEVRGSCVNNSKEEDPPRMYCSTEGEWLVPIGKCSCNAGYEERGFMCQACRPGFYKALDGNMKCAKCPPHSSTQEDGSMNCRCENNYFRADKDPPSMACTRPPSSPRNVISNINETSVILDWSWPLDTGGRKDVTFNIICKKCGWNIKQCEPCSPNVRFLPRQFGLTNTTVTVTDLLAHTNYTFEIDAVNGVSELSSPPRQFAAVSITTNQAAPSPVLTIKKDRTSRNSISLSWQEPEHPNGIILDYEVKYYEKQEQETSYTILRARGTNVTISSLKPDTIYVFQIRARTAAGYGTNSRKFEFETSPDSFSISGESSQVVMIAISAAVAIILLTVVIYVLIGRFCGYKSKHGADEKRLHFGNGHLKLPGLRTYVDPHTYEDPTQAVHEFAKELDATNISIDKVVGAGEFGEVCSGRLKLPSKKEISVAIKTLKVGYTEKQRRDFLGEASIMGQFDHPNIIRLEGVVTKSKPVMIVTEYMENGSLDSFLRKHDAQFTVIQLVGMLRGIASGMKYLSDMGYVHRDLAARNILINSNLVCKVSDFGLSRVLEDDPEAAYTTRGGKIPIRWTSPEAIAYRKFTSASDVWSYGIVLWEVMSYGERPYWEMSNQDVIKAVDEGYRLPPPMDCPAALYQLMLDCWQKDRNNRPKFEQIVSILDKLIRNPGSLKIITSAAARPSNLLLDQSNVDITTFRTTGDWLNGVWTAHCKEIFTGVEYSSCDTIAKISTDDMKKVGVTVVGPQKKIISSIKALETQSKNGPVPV
# [17] = target: T2, Ephrin type-A receptor 3 (Homo sapiens); conditions: at 1 µM
# [18] = target: Ephrin type-A receptor 4 (Homo sapiens) (UniProt P54764); conditions: at 0.1 µM
# [19] = target: Ephrin type-A receptor 4 (Homo sapiens) (UniProt P54764); conditions: at 1 µM
# [20] = target: T3, Ephrin type-B receptor 2 (Homo sapiens) (UniProt P29323); conditions: at 0.1 µM;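 note: reported as mean inhibition of EPHB2, from the GSK PKIS dataset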
# T3 sequence (whole entry): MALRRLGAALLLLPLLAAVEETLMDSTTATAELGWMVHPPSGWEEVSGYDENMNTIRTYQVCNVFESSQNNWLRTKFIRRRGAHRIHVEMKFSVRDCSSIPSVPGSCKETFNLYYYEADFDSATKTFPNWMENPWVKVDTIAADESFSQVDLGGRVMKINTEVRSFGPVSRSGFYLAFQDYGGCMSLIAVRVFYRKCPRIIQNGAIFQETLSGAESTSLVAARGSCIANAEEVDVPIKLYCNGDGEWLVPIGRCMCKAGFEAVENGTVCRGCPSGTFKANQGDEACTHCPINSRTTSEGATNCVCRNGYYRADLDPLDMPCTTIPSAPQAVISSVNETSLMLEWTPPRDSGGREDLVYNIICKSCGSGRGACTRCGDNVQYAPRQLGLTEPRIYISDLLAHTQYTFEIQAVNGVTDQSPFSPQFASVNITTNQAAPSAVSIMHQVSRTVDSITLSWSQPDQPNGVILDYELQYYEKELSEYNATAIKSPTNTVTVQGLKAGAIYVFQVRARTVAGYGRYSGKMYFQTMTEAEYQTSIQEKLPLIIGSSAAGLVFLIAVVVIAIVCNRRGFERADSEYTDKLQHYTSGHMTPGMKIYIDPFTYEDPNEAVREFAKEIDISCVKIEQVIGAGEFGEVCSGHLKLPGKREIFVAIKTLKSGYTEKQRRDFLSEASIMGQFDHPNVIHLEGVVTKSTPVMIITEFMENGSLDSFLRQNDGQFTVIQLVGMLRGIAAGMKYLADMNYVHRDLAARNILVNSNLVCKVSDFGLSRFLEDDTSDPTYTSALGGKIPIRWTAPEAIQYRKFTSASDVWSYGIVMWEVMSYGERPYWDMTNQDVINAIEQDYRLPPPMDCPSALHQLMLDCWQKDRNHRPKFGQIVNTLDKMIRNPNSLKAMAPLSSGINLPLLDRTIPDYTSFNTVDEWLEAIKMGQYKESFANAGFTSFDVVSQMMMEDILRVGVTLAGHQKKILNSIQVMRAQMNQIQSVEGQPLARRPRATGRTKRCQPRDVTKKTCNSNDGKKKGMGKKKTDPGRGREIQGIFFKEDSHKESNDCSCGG
# Epidermal growth factor receptor (Homo sapiens), P00533 [L858R,T790M], sequence (P00533 whole entry T790M/L858R, looked up): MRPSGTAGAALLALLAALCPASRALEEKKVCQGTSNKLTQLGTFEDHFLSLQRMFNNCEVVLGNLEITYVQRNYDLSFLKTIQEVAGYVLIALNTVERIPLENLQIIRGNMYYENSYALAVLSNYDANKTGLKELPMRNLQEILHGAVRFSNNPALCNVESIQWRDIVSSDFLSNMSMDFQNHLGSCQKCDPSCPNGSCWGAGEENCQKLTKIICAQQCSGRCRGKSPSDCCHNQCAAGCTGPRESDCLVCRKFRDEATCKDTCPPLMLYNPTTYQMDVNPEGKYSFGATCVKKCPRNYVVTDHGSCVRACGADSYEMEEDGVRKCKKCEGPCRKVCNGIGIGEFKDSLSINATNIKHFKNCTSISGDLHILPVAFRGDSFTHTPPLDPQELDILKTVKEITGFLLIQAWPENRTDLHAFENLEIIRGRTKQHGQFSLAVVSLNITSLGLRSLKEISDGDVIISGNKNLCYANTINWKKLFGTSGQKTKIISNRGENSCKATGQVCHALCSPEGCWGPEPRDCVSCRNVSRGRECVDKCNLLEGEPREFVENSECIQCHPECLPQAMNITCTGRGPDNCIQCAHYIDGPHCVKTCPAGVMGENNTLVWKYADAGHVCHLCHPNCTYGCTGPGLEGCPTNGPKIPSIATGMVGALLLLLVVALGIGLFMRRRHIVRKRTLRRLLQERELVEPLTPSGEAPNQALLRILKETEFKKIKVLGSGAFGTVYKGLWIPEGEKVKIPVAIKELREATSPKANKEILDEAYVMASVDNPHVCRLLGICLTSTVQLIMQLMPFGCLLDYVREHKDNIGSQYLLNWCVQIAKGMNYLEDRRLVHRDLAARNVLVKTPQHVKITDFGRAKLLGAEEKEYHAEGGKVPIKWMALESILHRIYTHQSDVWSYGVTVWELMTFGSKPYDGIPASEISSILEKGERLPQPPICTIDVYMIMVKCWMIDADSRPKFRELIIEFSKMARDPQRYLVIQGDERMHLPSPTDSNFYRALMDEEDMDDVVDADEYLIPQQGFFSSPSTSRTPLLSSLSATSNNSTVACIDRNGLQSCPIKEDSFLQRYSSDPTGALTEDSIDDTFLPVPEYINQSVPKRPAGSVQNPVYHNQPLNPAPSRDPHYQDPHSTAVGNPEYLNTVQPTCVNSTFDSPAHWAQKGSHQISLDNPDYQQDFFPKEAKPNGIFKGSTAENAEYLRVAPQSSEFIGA
# Epidermal growth factor receptor (Homo sapiens), P00533 [T790M], sequence (P00533 whole entry T790M): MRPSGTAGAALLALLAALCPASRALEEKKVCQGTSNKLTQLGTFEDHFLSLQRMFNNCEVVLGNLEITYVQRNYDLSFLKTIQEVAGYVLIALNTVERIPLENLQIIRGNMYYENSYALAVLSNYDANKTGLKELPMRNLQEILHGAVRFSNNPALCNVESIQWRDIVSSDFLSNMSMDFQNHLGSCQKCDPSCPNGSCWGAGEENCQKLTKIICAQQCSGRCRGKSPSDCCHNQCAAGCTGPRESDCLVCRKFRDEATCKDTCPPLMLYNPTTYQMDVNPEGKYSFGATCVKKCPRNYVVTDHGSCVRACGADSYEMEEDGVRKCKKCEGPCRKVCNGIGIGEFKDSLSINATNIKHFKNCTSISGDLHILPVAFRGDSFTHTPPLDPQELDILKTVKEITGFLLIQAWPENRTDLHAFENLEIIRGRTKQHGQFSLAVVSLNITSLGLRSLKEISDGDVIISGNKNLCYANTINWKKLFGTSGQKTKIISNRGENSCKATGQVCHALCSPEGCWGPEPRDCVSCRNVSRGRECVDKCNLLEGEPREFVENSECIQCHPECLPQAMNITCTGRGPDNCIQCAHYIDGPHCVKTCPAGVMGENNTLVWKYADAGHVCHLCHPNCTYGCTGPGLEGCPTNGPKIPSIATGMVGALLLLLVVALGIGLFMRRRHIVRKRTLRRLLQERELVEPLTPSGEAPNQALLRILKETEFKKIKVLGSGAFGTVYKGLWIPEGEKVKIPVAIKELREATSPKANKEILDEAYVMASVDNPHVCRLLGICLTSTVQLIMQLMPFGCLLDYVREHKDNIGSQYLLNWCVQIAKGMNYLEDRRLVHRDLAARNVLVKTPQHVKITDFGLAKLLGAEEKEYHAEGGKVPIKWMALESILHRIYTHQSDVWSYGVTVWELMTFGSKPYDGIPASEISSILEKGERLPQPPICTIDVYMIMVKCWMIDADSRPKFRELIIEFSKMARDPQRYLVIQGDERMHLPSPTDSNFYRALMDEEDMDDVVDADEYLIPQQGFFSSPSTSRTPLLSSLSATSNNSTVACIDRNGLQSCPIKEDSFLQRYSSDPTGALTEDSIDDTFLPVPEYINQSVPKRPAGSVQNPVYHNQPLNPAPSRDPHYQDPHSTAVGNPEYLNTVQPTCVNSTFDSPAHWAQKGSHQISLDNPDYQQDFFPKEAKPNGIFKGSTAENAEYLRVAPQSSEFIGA
# Tyrosine-protein kinase CSK (Homo sapiens), sequence (P41240 2-450 limits assumed): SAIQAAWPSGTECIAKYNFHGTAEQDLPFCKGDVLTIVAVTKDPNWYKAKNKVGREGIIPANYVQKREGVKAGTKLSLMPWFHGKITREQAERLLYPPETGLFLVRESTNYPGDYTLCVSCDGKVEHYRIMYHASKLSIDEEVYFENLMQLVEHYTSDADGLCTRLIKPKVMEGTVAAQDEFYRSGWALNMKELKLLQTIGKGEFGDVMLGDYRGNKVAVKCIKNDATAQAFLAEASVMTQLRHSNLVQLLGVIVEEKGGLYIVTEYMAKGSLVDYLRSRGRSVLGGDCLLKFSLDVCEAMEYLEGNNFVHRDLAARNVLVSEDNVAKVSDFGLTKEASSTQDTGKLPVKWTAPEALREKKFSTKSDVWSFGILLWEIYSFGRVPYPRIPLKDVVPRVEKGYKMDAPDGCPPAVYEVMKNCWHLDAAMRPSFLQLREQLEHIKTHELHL
# Epidermal growth factor receptor (Homo sapiens), P00533 [L861Q], sequence (P00533 whole entry L861Q): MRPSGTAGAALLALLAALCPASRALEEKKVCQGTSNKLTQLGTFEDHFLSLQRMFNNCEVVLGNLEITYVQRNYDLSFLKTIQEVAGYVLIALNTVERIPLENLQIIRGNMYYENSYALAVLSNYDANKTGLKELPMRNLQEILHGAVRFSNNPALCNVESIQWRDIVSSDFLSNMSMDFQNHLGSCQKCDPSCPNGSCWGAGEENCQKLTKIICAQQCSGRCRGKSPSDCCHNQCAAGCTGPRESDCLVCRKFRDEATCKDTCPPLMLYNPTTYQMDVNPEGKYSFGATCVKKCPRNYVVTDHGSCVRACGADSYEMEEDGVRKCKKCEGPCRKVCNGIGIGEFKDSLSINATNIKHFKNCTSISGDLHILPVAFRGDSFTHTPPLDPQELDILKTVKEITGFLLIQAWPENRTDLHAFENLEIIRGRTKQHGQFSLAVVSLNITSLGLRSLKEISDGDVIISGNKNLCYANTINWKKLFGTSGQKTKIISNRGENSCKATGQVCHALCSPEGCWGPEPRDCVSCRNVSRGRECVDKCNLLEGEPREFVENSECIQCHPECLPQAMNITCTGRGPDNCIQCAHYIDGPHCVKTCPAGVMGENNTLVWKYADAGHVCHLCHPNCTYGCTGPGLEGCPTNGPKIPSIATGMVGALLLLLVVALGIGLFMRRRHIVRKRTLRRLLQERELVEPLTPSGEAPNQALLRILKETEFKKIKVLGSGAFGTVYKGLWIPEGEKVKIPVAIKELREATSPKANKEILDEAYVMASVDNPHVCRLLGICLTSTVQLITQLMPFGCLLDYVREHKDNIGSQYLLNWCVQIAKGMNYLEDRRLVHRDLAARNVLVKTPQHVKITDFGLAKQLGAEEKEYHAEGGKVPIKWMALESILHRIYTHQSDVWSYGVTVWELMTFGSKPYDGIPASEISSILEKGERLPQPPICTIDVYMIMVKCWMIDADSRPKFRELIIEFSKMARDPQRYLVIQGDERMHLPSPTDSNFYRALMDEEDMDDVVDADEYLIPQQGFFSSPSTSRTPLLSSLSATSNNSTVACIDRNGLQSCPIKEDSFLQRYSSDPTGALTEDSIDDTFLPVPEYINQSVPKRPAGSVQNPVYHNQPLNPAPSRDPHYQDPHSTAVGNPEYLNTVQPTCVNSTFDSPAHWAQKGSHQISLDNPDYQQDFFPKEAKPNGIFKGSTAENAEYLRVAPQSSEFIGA
# Ephrin type-A receptor 2 (Homo sapiens), sequence (P29317 whole entry): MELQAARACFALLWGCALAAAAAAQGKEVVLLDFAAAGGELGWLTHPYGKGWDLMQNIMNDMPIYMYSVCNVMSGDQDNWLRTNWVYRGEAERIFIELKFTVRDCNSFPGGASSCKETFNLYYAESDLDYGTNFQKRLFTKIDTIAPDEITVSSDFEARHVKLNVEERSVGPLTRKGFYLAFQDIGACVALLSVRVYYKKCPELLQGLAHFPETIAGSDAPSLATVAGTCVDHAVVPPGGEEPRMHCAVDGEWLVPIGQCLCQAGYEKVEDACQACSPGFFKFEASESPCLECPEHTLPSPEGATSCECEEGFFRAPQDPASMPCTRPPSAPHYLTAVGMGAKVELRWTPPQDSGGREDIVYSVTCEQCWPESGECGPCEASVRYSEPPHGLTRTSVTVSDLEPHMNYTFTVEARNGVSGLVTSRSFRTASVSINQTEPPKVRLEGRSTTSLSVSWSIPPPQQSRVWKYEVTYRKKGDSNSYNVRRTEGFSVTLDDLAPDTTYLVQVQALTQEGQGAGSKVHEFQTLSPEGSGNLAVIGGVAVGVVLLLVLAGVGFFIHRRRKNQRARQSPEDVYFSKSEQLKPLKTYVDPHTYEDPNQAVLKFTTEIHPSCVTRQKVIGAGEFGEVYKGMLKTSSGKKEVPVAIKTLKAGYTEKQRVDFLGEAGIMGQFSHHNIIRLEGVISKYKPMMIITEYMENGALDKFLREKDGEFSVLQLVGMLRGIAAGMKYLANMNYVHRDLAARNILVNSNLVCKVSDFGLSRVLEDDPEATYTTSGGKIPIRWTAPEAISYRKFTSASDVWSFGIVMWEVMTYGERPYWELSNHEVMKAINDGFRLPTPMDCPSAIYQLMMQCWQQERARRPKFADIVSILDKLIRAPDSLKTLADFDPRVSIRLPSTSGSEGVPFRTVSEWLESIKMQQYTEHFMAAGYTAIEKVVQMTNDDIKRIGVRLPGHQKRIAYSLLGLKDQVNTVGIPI
SMILES,inhibition [1],inhibition [2],inhibition [3],inhibition [4],inhibition [5],inhibition [6],inhibition [7],inhibition [8],inhibition [9],inhibition [10],inhibition [11],inhibition [12],inhibition [13],inhibition [14],inhibition [15],inhibition [16],inhibition [17],inhibition [18],inhibition [19],inhibition [20]
FC(F)(F)c1cccc(Nc2nccc(-c3cnn4nc(-c5ccccc5)ccc34)n2)c1,1.44%,0.05%,2.08%,-0.78%,0.92%,-0.7%,-0.57%,1.2%,0.07%,1.28%,-0.22%,0.52%,-0.49%,2%,0.59%,2.67%,3.91%,5.08%,-4.97%,4.58%
O=C(Nc1ccc(Oc2ccc3[nH]c(NC(=O)c4ccccc4)nc3c2)cc1)Nc1cc(C(F)(F)F)ccc1F,11.7%,24.4%,78.7%,-0.35%,1.11%,7.18%,6.93%,2.47%,3.54%,2.22%,5.49%,1.07%,2.34%,2.75%,26%,4.22%,8.94%,13.4%,64.2%,13.7%
COc1ccc2cc(-c3c(-c4ccncc4)nc(-c4ccc(S(C)(=O)=O)cc4C)n3C)ccc2c1,7.9%,-1.21%,-5.12%,0.26%,6.12%,1.94%,10.5%,2.4%,10.6%,1.37%,3.3%,1.66%,2.57%,0.22%,0.86%,4.84%,3.83%,9.07%,17.6%,4.7%
COc1cc2ncn(-c3cc(OCc4cccs4)c(C(N)=O)s3)c2cc1OC,9.5%,3.95%,4.63%,-1.17%,1.76%,4.34%,18.5%,2.87%,7.86%,1.54%,5.88%,-0.25%,5.43%,-1.31%,-1.86%,-2.47%,0.85%,8.34%,19.3%,7.38%
CS(=O)(=O)CCNCc1cc(-c2cc3c(Nc4ccc(OCc5cccc(F)c5)c(Cl)c4)ncnc3s2)cs1,4.58%,4.67%,6.01%,61.5%,83.7%,18.1%,61.2%,31.4%,57.8%,0.98%,6.23%,1.25%,6.55%,0.54%,-0.67%,1.87%,2.18%,8.11%,10.4%,12.3%
CS(=O)(=O)CCNCc1ccc(-c2ccc3ncnc(Nc4ccc(OCc5ccccc5)c(Br)c4)c3c2)o1,4.59%,1.43%,1.04%,69.5%,81.6%,49.3%,91.2%,48.1%,83.7%,4.96%,15.8%,1.22%,-0.73%,-1.09%,-2.25%,1.29%,1.45%,7%,10.9%,7.88%
COc1cc2ncn(-c3cc(OCc4ccccc4C(F)(F)F)c(C(C)=O)s3)c2cc1OC,3.13%,3.54%,5.22%,-0.8%,1.81%,-2.47%,3.36%,1.73%,0.09%,2.46%,0.97%,-1.84%,0.68%,1.98%,2.23%,1.78%,4.66%,5.55%,10.6%,5.43%
Fc1ccc(-c2ncn(C3CCNCC3)c2-c2ccnc(Oc3ccc(F)c(F)c3)n2)cc1,2.38%,1.67%,2.09%,-3.12%,-0.79%,1.05%,7.57%,3.65%,4.21%,1.53%,1.67%,2.65%,1.47%,-2.47%,-2.72%,-1.56%,0.81%,6.95%,9.68%,6.59%
CN1CCN(CCCNc2nc3ccc(Oc4ccc(NC(=O)Nc5cc(C(F)(F)F)ccc5F)cc4)cc3[nH]2)CC1,-3.31%,73.9%,83.6%,-3.44%,0.24%,1%,0.13%,0.67%,-4.02%,0.51%,-2.83%,-0.44%,-4.26%,-3.26%,2.37%,-0.6%,-0.47%,6.02%,25.9%,9.54%
c1ccc(-c2n[nH]cc2-c2ccnc(-c3ccc(OCCN4CCOCC4)cc3)c2)nc1,-4.36%,7.59%,7.75%,3.33%,6.67%,-2.03%,-1.71%,-0.15%,-2.39%,-0.02%,-0.63%,1.82%,-2.02%,4.75%,2.42%,-1.39%,-0.22%,-5.11%,-9.05%,0.38%
CCc1nccc2c1nc(-c1nonc1N)n2CC,-3.01%,1.17%,2.38%,6.7%,7.54%,0.22%,-2.09%,-1.13%,-0.05%,-1.16%,-1.27%,-0.81%,1.48%,0.61%,0.69%,-0.26%,1.46%,0.87%,-5.92%,-5.8%
NC(=O)c1cc(-c2ccncc2)cc(-c2ccccc2)c1N,16.1%,4.49%,27.6%,8.28%,18%,4.58%,39.7%,3.24%,11.9%,1.64%,2.91%,3.41%,9.94%,15.2%,56.3%,5.37%,8.77%,19.8%,62.8%,16.5%
NC(=O)c1ccc(Oc2nccc(-c3c(-c4ccc(F)cc4)ncn3C3CCNCC3)n2)cc1,4.26%,0.13%,0.3%,0.48%,1.21%,3.13%,2.9%,2.71%,5.43%,2.31%,4.36%,3.71%,1.81%,2.58%,1.73%,2.37%,5.3%,8.5%,11%,8.08%
COc1cc(C)c(N(C)C(=O)CN(C)C)cc1Nc1nc(Nc2cccc(F)c2C(N)=O)c2cc[nH]c2n1,-1.53%,0.29%,0.56%,-4.88%,-1.47%,-1.11%,1.56%,1.84%,-2.41%,0.93%,1.09%,-0.19%,1.92%,-2.68%,-4.61%,-1.1%,-3.2%,3.77%,-1.31%,2.81%
